In the library only some 28% were active in any assay of this set; here they are far more common.
CYP2C19 activ – activators of human cytochrome P450 2C19. 96,000 tested, under 10 active. P33261. activation factor at 5 µM. recombinant CYP2C19, luciferin-H EGE luminescence; hits give high values; 0 = fully inhibited enzyme, 1 = untreated enzyme;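 active means activation factor of at least 2 at 5 µM in the primary screen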;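 further: 0 = wells with 2.5 mM tranylcypromine and 1 = vehicle-only wells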
CYP2C9 act – CYP2C9 (human) activation. activation factor at 5 µM. P11712. 96,000 tested, 1.4% active. recombinant CYP2C9, luciferin-H conversion, luminescence; hits give high values; factor 1 = untreated enzyme, 0 = blocked;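 active means activation factor of 2 or more for CYP2C9 at a 5 µM dose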;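 further: 0 = sulfaphenazole-blocked wells and 1 = vehicle-only wells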
Target sequence (P11712 whole entry, looked up): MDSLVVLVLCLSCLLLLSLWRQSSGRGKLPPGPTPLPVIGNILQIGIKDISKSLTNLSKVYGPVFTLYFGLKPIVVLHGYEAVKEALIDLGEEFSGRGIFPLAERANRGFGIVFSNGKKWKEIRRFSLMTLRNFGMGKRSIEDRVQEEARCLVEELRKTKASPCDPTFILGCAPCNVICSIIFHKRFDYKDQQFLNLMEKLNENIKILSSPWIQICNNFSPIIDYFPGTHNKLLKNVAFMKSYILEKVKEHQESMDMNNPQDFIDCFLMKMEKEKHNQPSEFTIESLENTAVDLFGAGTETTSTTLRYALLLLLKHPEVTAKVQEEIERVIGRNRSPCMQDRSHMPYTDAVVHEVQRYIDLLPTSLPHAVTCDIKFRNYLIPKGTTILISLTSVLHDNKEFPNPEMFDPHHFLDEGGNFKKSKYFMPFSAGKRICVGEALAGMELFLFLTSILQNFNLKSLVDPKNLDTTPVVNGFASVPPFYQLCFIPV
Plk1 PBD FP – Plk1 (human) PBD binding inhibition; P53350; Plk1 PBD phosphopeptide binding, fluorescence polarization; inhibition, %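 (tested at about 20 µM)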; 97,000 tested, 0.13% active; in the data active means inhibition above about 34%, passing the limit was not always enough
CYP2C9 inhib – blocks human cytochrome P450 2C9. P11712. CYP2C9 Supersomes, luciferin-H conversion, luminescence. inhibition, % at 5 µM. 96,000 tested, 20% active. AID 777;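 active means blocking of liver enzyme CYP2C9 beyond about 50% at 5 µM, limit read from the data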
CYP2C19 inh – blocks human cytochrome P450 2C19. P33261. CYP2C19 Supersomes, luciferin-H EGE luminescence, 30 min. inhibition, % at 5 µM. 96,000 tested, 21% active. AID 778;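 active means CYP2C19 inhibition above a set limit at 5 µM in the primary screen, cut at about 50% in these data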;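 further: plate controls were negative control wells for no effect and 2.5 mM tranylcypromine positive control for full effect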
PLK1 kinase inh – PLK1 (human) kinase inhibition; 97,000 tested, 0.53% active; recombinant PLK1 kinase, TR-FRET peptide phosphorylation; P53350; inhibition, % at 10 µM; AID 619;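 active means inhibition of 50% or more in the single-concentration screen; inactive means inhibition below 50%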;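 further: 0% = DMSO max control and 100% = H-89 dihydrochloride min control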
An asterisk follows results filed as active; x = no result given.

SMILES | CYP2C19 activ | CYP2C9 act | Plk1 PBD FP | CYP2C9 inhib | CYP2C19 inh | PLK1 kinase inh
O=C(CSCc1ccccc1Cl)NNC(=S)Nc1ccccc1 | 0.1 | 0.3 | 10 | 75* | 86* | 14
COC(=O)c1ccccc1NS(=O)(=O)c1ccc(O)c(C(=O)O)c1 | 0.9 | 0.1 | x | 91* | 9 | x
Cc1nn(-c2ccc(Cl)cc2)c2sc(C(=O)N3CCN(C(=O)c4ccco4)CC3)cc12 | 1.1 | 1.1 | x | -7 | -14 | x
CSc1cccc(NC(=O)CN(c2cc(C)ccc2C)S(C)(=O)=O)c1 | 0.2 | 0.4 | 23 | 56* | 85* | -2
Cc1ccc2c(c1)N(CC(=O)O)C(=O)CO2 | 0.9 | 1 | 1 | -5 | 5 | 6
CCOC(=O)c1ccc(-n2nc(C(F)(F)F)c3c(C)cc(=O)oc32)cc1 | x | x | -8 | x | x | 0
CCOC(=O)c1cc2cc(CC(=O)c3ccc(OCC)cc3O)ccc2o1 | 0.3 | 0.5 | 24 | 54* | 69* | -5
COc1ccc(S(=O)(=O)N(C)c2ccc(C(N)=O)cc2)cc1 | 0.6 | 0.5 | 4 | 50 | 44 | -14
O=C(CC1NCCNC1=O)OCCCc1ccccc1 (stereo not given) | 0.9 | 1.1 | -21 | -13 | 13 | -11
OC(Cn1cncn1)c1ccc(Cl)cc1Cl (stereo not given) | 0 | 0.4 | -22 | 56* | 98* | -12
CCC(=O)Nc1cc(C(F)(F)F)ccc1N1CCOCC1 | 0.7 | 0.7 | -8 | 30 | 32 | -7
O=C(CSc1nc2ccccc2n1Cc1ccccc1)N/N=C/c1ccco1 | 0.4 | 0.5 | -11 | 49 | 56* | -15
CC(C)NC(=O)c1ccccc1N(Cc1ccccc1)S(C)(=O)=O | 0.7 | 0.8 | 0 | 17 | 29 | -5
CCOC(=O)c1ccccc1NC(=O)Cn1cnc2c(oc3ccccc32)c1=O | 0.8 | 0.6 | 5 | 43 | 15 | -3
COC(=O)C1=C(C)N(c2cccc(Cl)c2)C(=O)C1 | 0.4 | 0.8 | 16 | 23 | 64* | -14
COc1ccc(NC(=O)Nc2ccc(OC)cc2)cc1 | 1.1 | 1.2 | -1 | -23 | -6 | -5
O=C(CSc1nc2c([nH]c3ccccc32)c(=O)n1-c1ccc(F)cc1)NCc1ccco1 | 1 | 0.9 | -13 | 15 | 3 | -1
O=C(C(Cc1ccc(Cl)cc1)NS(=O)(=O)c1ccccc1)N1CC[C@@]2(O)CCCC[C@H]2C1 (stereo not given in full) | 0.3 | 0.1 | -3 | 88* | 70* | 2
CCOc1ccc(S(=O)(=O)N(CC(N)=O)c2ccc(C)cc2)cc1 | 0.3 | 0.6 | 0 | 41 | 71* | -14
Cc1ccc(C(=O)Oc2ccc(C(=O)COC(=O)C3CC(=O)N(Cc4ccco4)C3)cc2)cc1 (stereo not given) | x | x | 2 | x | x | -9
Cc1cc(C(=O)CSc2nncs2)c(C)n1-c1ccc2c(c1)OCO2 | 0.1 | 0.5 | x | 53* | 86* | x
Cc1ccc(CN2C(=O)CCSc3ccc(Cl)cc32)cc1 | 0.6 | 0.8 | 3 | 17 | 36 | -6
COC(=O)C(NC(=O)c1ccccc1)c1ccccc1 (stereo not given) | 0.7 | 0.9 | -3 | 10 | 33 | 10
COC(=O)c1[nH]c2ccccc2c1NC(=O)C(C)N1CCN(C(=O)c2ccco2)CC1 (stereo not given) | 0.9 | 0.7 | -22 | 25 | 11 | -14
CN(C(=O)c1ccncc1)c1nnc(-c2ccncc2)s1 | 0 | 0.1 | x | 94* | 96* | x
SMILES | CYP2C19 activ | CYP2C9 act | Plk1 PBD FP | CYP2C9 inhib | CYP2C19 inh | PLK1 kinase inh
O=C(CCSc1ccccc1)Nc1ccc(S(=O)(=O)N2CCOCC2)cc1 | 0.4 | 0.2 | 5 | 85* | 55* | -6
CN(C)c1ccc(N/C=C/C(=O)c2ccc(F)cc2)cc1 | 0.3 | 0.9 | 2 | 5 | 69* | -13
CCc1ccccc1N(CC)C(=O)CCc1nc(-c2ccc(C)cc2)no1 | 0.7 | 0.5 | -5 | 55* | 27 | -5
CC(C)(CNC(=O)c1ccc([N+](=O)[O-])c(Cl)c1)CNC(=O)c1ccc([N+](=O)[O-])c(Cl)c1 | 0.6 | x | -11 | x | 43 | -6
O=C(NC1CCCC1)C1CCCN(S(=O)(=O)c2cnc[nH]2)C1 (stereo not given) | 0.5 | 0.8 | -10 | 24 | 49 | -2
COc1ccc(CNC(=O)Cn2nc(-c3ccc4c(c3)OCCO4)ccc2=O)cc1 | 0.7 | 0.4 | -4 | 60* | 26 | -16
CC1CCC(NC(=O)c2cnccn2)CC1 (stereo not given) | 0.8 | 0.7 | -13 | 35 | 23 | -2
N#CCCCSc1nnc(-c2ccccn2)o1 | 1 | 1 | 13 | 0 | 4 | -11
CCOc1cc(S(=O)(=O)N(CC)CC)ccc1Br | 0.1 | 1.3 | 9 | -28 | 95* | -3
COc1ccccc1CNc1nc2nc3c(c(=O)n2[nH]1)CCC3 | 0.7 | 0.2 | 22 | 76* | 28 | -8
COc1ccc(-n2cnnc2SCC(=O)c2ccc(S(=O)(=O)N3CCOCC3)cc2)cc1 | 0.8 | 0.8 | x | 19 | 20 | x
CCCCn1nc(C(=O)O)ccc1=O | 0.9 | 0.9 | -5 | 9 | 8 | -4
COc1ccccc1C(=O)Nc1cccc(N(C)S(C)(=O)=O)c1 | x | x | 3 | x | x | -5
CC1(C)NC(=O)N(CC(O)COc2ccccc2-c2ccccc2)C1=O (stereo not given) | 0 | 0.1 | -8 | 87* | 99* | 10
COc1ccccc1NC(=O)COC(=O)c1cnccn1 | 0.9 | 0.7 | -17 | 32 | 12 | -14
COc1cc(-c2noc(CCCC(=O)NCc3ccccc3)n2)cc(OC)c1OC | 0.8 | 1 | -12 | -3 | 15 | -2
O=C(NNC1=NCCC1)c1ccc(Br)cc1 | 1.1 | 1.1 | -21 | -8 | -6 | -2
COc1cc(C(=O)Nc2ccc(S(=O)(=O)N3CCc4ccccc43)cc2)cc(OC)c1OC | 0.5 | 0.1 | -19 | 91* | 50 | 1
Cc1cccc(NS(=O)(=O)c2cc(C(=O)OCC(=O)Nc3cc(C)on3)ccc2C)c1 | 0.5 | 0.2 | 28 | 84* | 48 | 3
COc1ccc(S(=O)(=O)Nc2ccc(S(=O)(=O)Nc3ccc(F)cc3)cc2)cc1C | x | x | 0 | x | x | -7
CCN(CC)S(=O)(=O)c1cc(C(=O)Nc2ccncc2)ccc1Cl | 0 | 0 | 3 | 100* | 100* | -6
O/N=C1/CCc2nonc2/C1=N/O | 1.1 | 1.1 | 26 | -5 | -11 | -2
Cc1ccc2c(c1)-c1cc(C)nn1C(c1sccc1C)N2 (stereo not given) | 0.2 | 0.4 | 8 | 56* | 79* | 7
O=C(c1ccc2c(c1)N(Cc1ccccc1)C(=O)c1ccccc1S2)N1CCCC1 | 0.4 | 0.5 | -12 | 49 | 63* | 10

Source: PubChem BioAssay (several laboratories)
